In PMC7862700, “An all-to-all approach to the identification of sequence-specific readers for epigenetic DNA modifications on cytosine”:

What was measured:
Experiment in all cases: DAPPL (digital affinity profiling via proximity ligation, sequencing); 10 mM Tris-HCl pH 7.5, 50 mM NaCl, 1 mM DTT, 4% glycerol, room temperature, 30 min; GST-TFs on glutathione beads, 16-mer random dsDNA library, 0.1% formaldehyde crosslink after washing; high values mean tight binding
Conditions in all cases: protein: recombinant; tags: N-terminal GST; dsDNA, one strand shown
[1] = molecular target: T1, FLI1 (Homo sapiens, UniProt Q01543 1-452)
T1 sequence: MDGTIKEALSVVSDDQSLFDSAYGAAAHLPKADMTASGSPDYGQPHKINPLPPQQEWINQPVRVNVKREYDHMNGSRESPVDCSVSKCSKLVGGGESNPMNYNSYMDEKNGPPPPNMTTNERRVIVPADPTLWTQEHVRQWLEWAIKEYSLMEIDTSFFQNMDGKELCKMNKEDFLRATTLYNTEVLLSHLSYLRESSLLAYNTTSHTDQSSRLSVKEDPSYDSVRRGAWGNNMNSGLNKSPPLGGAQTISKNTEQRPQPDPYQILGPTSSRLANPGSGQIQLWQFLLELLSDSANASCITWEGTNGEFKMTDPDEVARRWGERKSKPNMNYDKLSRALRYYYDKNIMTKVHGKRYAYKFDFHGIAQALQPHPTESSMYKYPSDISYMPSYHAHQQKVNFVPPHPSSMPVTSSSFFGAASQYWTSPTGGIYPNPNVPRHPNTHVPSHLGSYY
Method in brief: (§1)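 Sequencing on an Illumina NextSeq500 followed washing, crosslinking with 0.1% formaldehyde, proximity ligation (BsaI/T4 ligase, 1 h, 37 °C) and PCR amplification of pools that had been incubated for 30 min at room temperature with 200 nmole of a random double-stranded 16-mer DNA library in Tris/NaCl/DTT/glycerol buffer. Each pool held DNA-barcoded human transcription factors, expressed in yeast as GST fusions and captured on glutathione beads, plus a tag-only sample. Binding signal is a hexamer's read frequency for a factor divided by its frequency in the tag-only sample.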

[2] = molecular target: T2, ELK1 (Homo sapiens, UniProt P19419 1-428)
T2 sequence: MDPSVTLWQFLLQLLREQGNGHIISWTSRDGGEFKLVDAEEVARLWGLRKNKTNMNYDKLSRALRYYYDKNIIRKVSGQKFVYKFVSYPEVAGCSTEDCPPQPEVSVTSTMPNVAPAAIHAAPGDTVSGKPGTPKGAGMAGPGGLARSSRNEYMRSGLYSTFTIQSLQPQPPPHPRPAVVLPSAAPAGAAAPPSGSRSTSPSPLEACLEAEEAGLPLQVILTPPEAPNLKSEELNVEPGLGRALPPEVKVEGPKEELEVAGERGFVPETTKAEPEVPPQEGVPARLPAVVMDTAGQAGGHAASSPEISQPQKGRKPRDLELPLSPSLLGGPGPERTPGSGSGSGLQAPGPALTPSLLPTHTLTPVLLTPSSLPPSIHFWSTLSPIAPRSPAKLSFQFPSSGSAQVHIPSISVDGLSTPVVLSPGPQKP
Method in brief: as §1

[3] = molecular target: T3, GABPA (Homo sapiens, UniProt Q06546 1-454)
T3 sequence: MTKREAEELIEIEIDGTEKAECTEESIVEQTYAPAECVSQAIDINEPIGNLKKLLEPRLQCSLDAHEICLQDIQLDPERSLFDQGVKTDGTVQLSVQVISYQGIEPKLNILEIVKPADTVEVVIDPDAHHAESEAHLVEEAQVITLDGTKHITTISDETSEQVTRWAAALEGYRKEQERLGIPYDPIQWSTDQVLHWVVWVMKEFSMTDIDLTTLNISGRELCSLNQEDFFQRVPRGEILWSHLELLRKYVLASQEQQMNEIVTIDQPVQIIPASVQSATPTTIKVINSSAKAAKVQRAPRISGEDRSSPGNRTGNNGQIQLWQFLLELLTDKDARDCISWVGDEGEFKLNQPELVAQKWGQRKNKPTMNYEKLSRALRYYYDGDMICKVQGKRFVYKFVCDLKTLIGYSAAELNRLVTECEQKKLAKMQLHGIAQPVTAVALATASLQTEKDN
Method in brief: as §1

[4] = molecular target: T4, ERG (Homo sapiens, UniProt P11308 1-479)
T4 sequence: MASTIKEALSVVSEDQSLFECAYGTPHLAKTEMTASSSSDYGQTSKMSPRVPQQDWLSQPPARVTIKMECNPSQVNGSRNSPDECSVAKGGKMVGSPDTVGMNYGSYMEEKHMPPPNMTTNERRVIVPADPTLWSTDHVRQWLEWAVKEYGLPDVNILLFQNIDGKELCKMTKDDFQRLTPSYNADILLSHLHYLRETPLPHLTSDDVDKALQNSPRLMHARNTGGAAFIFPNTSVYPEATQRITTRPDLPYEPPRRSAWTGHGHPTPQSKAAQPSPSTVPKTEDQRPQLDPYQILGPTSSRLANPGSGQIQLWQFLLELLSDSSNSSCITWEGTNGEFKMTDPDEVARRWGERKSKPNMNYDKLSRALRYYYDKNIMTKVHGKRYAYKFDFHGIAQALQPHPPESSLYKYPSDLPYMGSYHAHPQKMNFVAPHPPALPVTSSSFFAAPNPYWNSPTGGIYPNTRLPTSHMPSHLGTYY
Method in brief: as §1

[5] = molecular target: ELF1 (Homo sapiens, UniProt P32519 1-619)
Method in brief: as §1

[6] = molecular target: T5, EHF (Homo sapiens, UniProt Q9NZC4 1-300)
T5 sequence: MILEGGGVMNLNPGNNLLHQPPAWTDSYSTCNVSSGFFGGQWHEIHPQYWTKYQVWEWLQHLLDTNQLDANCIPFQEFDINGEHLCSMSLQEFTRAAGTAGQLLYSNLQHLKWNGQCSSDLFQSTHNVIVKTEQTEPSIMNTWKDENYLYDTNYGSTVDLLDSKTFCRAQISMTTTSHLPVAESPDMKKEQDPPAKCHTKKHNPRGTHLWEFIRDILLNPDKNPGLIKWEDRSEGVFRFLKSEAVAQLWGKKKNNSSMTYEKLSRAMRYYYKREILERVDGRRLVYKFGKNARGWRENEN
Method in brief: as §1

[7] = molecular target: SPI1 (Homo sapiens, UniProt P17947 1-270)
Method in brief: as §1

[8] = molecular target: SPIB (Homo sapiens, UniProt Q01892 1-262)
Method in brief: as §1

[9] = molecular target: T6, ELK3 (Homo sapiens, UniProt P41970 1-407)
T6 sequence: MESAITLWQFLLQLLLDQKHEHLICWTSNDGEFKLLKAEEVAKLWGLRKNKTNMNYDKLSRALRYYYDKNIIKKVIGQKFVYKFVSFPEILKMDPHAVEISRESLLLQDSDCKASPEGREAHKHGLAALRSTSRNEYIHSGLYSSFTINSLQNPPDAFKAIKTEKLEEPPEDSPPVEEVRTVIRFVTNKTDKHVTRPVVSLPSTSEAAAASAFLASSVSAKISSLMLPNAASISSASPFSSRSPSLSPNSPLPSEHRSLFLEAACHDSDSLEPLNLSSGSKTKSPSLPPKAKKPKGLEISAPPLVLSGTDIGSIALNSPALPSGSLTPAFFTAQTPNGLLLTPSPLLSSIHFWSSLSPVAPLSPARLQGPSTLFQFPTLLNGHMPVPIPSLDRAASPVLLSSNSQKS
Method in brief: as §1

[10] = molecular target: T7, FEV (Homo sapiens, UniProt Q99581 1-238)
T7 sequence: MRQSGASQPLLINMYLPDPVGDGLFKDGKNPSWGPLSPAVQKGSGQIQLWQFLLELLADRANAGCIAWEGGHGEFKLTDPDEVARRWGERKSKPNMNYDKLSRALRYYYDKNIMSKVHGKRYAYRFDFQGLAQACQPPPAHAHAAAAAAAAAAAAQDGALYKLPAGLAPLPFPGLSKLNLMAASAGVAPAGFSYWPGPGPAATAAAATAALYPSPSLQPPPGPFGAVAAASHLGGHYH
Method in brief: as §1

[11] = molecular target: ETV5 (Homo sapiens, UniProt P41161 1-510)
Method in brief: as §1

[12] = molecular target: ELF4 (Homo sapiens, UniProt Q99607 1-663)
Method in brief: as §1

[13] = molecular target: ETV1 (Homo sapiens, UniProt P50549 1-477)
Method in brief: as §1

[14] = molecular target: T8, ERF (Homo sapiens, UniProt P50548 1-548)
T8 sequence: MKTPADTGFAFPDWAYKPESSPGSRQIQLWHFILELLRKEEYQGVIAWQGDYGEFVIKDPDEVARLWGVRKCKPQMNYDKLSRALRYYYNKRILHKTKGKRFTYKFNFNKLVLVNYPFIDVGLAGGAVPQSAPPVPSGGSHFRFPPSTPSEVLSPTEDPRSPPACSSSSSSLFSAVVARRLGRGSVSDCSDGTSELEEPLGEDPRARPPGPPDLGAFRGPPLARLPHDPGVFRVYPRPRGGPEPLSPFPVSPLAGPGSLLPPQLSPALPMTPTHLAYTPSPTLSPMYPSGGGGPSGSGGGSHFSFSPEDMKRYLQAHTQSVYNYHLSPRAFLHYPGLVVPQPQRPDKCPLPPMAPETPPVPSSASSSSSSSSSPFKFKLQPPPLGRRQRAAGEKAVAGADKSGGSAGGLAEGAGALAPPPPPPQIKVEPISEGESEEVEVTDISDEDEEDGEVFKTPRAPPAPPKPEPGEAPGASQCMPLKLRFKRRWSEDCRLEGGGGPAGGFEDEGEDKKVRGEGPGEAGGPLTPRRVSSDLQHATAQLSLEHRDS
Method in brief: as §1

[15] = molecular target: T9, ETV3L (Homo sapiens, UniProt Q6ZN32 1-361)
T9 sequence: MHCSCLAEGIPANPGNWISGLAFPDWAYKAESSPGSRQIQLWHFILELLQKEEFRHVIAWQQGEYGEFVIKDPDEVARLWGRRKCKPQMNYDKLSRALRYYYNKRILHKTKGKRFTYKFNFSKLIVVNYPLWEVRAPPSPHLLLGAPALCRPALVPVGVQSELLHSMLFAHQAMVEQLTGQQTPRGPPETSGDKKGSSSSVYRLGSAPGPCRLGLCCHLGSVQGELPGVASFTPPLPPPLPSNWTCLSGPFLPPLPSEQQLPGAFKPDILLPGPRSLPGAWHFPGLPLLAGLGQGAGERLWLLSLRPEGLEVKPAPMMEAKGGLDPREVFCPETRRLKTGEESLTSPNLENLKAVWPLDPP
Method in brief: as §1

[16] = molecular target: T10, ETS2 (Homo sapiens, UniProt P15036 1-469)
T10 sequence: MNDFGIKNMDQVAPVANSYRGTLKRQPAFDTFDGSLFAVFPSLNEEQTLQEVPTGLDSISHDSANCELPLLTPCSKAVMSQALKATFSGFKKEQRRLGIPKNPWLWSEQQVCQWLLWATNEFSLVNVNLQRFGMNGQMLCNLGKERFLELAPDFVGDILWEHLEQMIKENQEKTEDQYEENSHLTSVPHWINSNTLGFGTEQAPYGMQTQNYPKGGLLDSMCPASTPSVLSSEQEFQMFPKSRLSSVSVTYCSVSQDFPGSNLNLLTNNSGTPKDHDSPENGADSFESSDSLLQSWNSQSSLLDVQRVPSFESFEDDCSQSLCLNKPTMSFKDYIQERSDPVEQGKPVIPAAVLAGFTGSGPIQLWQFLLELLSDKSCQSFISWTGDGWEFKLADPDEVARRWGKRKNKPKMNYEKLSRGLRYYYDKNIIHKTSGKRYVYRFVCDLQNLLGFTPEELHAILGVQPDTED
Method in brief: as §1

[17] = molecular target: T11, SPDEF (Homo sapiens, UniProt O95238 1-335)
T11 sequence: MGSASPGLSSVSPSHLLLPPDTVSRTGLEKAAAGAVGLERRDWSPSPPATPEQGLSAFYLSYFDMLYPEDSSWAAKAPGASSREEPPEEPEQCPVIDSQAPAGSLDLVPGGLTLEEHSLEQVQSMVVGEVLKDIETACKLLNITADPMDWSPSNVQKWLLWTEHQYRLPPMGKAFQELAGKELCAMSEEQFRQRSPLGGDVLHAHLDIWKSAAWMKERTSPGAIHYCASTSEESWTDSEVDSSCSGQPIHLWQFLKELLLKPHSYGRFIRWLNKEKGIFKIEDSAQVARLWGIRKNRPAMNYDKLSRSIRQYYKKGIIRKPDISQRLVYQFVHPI
Method in brief: as §1

[18] = molecular target: T12, ETV3 (Homo sapiens, UniProt P41162-2 1-143)
T12 sequence: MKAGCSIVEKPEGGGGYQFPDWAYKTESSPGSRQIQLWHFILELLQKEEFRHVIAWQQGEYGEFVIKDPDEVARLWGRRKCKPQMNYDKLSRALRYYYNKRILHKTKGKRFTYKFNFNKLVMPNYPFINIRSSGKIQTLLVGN
Method in brief: as §1

[19] = molecular target: ETV6 (Homo sapiens, UniProt P41212 1-452)
Method in brief: as §1

Sequence of ETV1 (P50549 whole entry): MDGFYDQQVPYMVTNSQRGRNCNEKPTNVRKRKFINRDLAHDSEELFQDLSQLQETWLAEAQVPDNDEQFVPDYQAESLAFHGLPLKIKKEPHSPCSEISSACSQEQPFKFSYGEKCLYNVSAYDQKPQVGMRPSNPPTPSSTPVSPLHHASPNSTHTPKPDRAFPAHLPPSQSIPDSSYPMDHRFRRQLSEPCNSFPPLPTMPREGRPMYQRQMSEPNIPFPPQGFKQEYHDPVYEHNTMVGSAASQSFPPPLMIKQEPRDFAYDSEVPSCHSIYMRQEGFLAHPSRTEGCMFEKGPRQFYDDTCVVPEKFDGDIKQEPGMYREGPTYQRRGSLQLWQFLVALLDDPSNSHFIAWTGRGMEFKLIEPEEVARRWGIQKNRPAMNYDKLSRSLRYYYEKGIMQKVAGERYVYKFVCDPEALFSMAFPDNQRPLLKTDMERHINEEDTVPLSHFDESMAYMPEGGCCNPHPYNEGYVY
Sequence of ELF4 (Q99607 whole entry): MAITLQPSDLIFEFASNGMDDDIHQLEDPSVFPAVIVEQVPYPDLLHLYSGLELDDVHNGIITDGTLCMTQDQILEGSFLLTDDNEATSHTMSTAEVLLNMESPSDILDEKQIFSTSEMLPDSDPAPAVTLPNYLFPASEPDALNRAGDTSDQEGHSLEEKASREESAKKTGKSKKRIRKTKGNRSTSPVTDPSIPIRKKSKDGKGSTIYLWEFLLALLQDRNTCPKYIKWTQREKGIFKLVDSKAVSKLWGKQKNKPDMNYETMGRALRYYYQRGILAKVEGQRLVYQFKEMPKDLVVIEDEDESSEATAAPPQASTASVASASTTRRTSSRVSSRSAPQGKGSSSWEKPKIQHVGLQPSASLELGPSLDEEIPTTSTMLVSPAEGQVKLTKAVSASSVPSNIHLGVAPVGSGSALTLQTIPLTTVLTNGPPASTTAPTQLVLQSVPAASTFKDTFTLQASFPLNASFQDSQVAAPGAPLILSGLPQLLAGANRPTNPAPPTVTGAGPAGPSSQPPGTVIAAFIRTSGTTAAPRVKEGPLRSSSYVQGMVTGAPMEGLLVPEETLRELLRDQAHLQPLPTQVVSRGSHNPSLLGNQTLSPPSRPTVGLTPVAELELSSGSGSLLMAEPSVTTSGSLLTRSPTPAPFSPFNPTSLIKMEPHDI
Sequence of ETV6 (P41212 whole entry): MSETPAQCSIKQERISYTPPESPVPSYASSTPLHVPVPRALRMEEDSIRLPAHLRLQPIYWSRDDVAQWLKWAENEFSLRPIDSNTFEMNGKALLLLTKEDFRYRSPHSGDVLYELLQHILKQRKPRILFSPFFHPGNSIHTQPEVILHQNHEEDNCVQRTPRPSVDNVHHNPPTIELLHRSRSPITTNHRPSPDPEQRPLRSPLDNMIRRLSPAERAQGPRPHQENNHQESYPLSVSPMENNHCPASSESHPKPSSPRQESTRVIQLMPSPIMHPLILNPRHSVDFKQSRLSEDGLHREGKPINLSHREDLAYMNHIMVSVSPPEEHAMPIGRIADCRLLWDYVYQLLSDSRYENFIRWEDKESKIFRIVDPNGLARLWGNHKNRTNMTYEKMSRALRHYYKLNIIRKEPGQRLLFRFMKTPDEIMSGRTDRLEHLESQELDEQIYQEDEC
Sequence of SPIB (Q01892 whole entry): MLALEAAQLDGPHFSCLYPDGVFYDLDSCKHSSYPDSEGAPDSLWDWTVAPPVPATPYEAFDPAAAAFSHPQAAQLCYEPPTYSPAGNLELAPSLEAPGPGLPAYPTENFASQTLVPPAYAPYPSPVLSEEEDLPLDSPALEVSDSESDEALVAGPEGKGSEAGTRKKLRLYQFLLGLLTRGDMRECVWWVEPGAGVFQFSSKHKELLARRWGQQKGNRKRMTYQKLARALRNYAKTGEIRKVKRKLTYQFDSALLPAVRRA
Sequence of ETV5 (P41161 whole entry): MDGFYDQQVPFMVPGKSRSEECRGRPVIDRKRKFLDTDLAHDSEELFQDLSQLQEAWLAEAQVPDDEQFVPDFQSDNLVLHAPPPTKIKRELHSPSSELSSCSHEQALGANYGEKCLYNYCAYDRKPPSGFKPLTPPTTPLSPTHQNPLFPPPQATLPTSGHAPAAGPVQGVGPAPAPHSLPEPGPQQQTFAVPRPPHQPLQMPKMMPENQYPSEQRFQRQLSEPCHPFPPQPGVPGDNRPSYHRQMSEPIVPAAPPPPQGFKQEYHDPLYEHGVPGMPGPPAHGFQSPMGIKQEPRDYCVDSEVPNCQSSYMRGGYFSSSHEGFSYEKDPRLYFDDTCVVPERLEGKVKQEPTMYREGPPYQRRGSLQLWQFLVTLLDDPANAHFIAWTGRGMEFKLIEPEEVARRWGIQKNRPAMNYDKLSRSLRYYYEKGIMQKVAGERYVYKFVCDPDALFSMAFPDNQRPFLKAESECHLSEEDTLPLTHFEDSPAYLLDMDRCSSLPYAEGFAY
Sequence of ELF1 (P32519 whole entry): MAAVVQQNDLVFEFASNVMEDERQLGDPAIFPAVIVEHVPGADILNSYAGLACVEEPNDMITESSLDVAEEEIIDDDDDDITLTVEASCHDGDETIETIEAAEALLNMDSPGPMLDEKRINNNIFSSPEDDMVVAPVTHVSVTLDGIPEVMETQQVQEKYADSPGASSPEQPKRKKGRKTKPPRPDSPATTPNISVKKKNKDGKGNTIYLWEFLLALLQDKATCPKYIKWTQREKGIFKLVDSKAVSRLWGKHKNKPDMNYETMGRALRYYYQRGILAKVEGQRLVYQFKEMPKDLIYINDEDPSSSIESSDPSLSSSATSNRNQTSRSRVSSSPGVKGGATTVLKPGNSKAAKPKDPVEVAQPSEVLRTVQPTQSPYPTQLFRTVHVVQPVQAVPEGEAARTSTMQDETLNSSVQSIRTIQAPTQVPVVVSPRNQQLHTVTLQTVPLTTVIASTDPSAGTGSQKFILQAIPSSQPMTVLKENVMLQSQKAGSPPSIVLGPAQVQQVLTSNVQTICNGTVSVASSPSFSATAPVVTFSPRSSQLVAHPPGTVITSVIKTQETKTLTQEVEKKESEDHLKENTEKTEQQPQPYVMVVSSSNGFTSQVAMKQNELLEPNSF

What does the source list for TACCCC?
binding signal [1]: 1.14 fold enrichment (6-mer frequency, TF over GST control); binding signal [2]: 1.11 fold enrichment (6-mer frequency, TF over GST control); binding signal [3]: 1.16 fold enrichment (6-mer frequency, TF over GST control); binding signal [4]: 1.07 fold enrichment (6-mer frequency, TF over GST control); binding signal [5]: 1.14 fold enrichment (6-mer frequency, TF over GST control); binding signal [6]: 1.12 fold enrichment (6-mer frequency, TF over GST control); binding signal [7]: 1.11 fold enrichment (6-mer frequency, TF over GST control); binding signal [8]: 1.09 fold enrichment (6-mer frequency, TF over GST control); binding signal [9]: 1.11 fold enrichment (6-mer frequency, TF over GST control); binding signal [10]: 1.07 fold enrichment (6-mer frequency, TF over GST control); binding signal [11]: 1.07 fold enrichment (6-mer frequency, TF over GST control); binding signal [12]: 1.15 fold enrichment (6-mer frequency, TF over GST control); binding signal [13]: 1.06 fold enrichment (6-mer frequency, TF over GST control); binding signal [14]: 1.02 fold enrichment (6-mer frequency, TF over GST control); binding signal [15]: 1.1 fold enrichment (6-mer frequency, TF over GST control); binding signal [16]: 1.21 fold enrichment (6-mer frequency, TF over GST control); binding signal [17]: 1.02 fold enrichment (6-mer frequency, TF over GST control); binding signal [18]: 1.09 fold enrichment (6-mer frequency, TF over GST control); binding signal [19]: 1.04 fold enrichment (6-mer frequency, TF over GST control)
